Where “and” joins values, the source holds several entries; their conditions need not be identical. Equal entries are not always repeated. Inconclusive results are not listed. Entries that show only a call come without a potency. Where a structure was tested more than once in an assay, its records may differ in their call. Calls of active or inactive are those of the source. Calls follow the shape of the dose curve; as a rule, active = well fitted activation curve with a large enough effect in the repeat runs; inconclusive = weak or mixed curves; inactive = flat fitted curve, though single readings scatter.
assay: A CellTox Green Cytotoxicity Assay to monitor cytotoxicity in HEK293 cells - 8 hour (AID 1224884); conditions: CellTox Green fluorescence; series mostly up to 76.8 µM; also: nearly all actives have a fitted effect of over 35% in size
Outline: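 Read-out: fluorescence of a cell-impermeant cyanine dye staining DNA of dead cells, proportional to cytotoxicity. HEK293, 600 cells/well with reagent, compound (23 nL DMSO) added after 5 h; reads at 0, 8, 16, 24, 32, 40 h.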
Potency is read from the fitted curve at half-maximal effect.

SMILES	Potency
OC(c1ccc(Cl)cc1)(c1cncnc1)c1ccccc1Cl (stereo unspecified)	inactive
ClCc1ccccn1	inactive
C[C@]12CCC(=O)C=C1CC[C@@H]1[C@@H]2CC[C@@]2(C)[C@H]1CC[C@]2(C)O	44 µM (active) and inactive
COP(=S)(OC)SCn1nnc2ccccc2c1=O	inactive
CCCCOCC1CO1 (stereo unspecified)	inactive and 24.5 µM (active)
Cc1ccc(N=CN(C)C=Nc2ccc(C)cc2C)c(C)c1	inactive
Cn1c(-c2ccccc2)cc(-c2ccccc2)[n+]1C	inactive
Cc1cccc(N=Nc2ccc(N(C)C)cc2)c1	inactive
C=C(C)C#N	inactive
CCOP(=S)(OCC)OP(=S)(OCC)OCC	inactive
O=S(=O)(O)C(F)(F)C(F)(F)C(F)(F)C(F)(F)C(F)(F)C(F)(F)C(F)(F)C(F)(F)F	37 µM (active) and inactive and 11 µM (active)

Source: PubChem BioAssay (Tox21)
